Assay results as given in PubChem BioAssay (Tox21).
Inconclusive results are not listed. The source made the active and inactive calls. Unless noted, the call rests on the fitted dose curve; in most records, active means well fitted curve in the direction sought with a large enough effect in the repeat runs; inconclusive means weak or mixed curves; inactive means no such curve, though single readings can be large; an effect the other way counts as inactive or inconclusive.

Key:
[1] = qHTS assay to identify small molecule agonists of the hypoxia (HIF-1) signaling pathway - cell viability counter screen (AID 1224844; calls by dose curve; further: nearly all actives have a fitted effect of over 50% in size)
Procedure, shortened: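 ME-180 HRE-bla cells, 2,000/well, 0.5% dialyzed FBS; 5 hr settle, 17 hr compound at 37C/5% CO2; CCF4-AM reporter read first, then CellTiter-Glo luminescence after 30 min RT.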

[2] = qHTS assay to identify small molecule agonists of H2AX (AID 1224845; active means well fitted activation curve with a large enough effect in the signal ratio in the repeat runs, not every such curve was filed as active; the % refers to the signal ratio)
Procedure, shortened: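 Wild-type CHO-K1 cells, plated overnight, exposed 3hr at 37C to 15 concentrations (0.76% DMSO final). Lysed, then HTRF anti-pH2AX (S139) cryptate and anti-H2AX-d2 antibodies, 24 hr room temperature; 665/620 nm emission read.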

[3] = qHTS assay to identify small molecule agonists of the hypoxia (HIF-1) signaling pathway (AID 1224846; active means well fitted activation curve with a large enough effect in the signal ratio in the repeat runs, not every such curve was filed as active; the % refers to the signal ratio)
Procedure, shortened: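 Cell line: CellSensor HRE-bla ME-180; 2,000 cells/well; 0.5% dialyzed FBS; 5 h preincubation; DMSO compound pin transfer; 17 h, 37C, 5% CO2; CCF4-AM added; bla FRET signal scored for activation.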

[4] = qHTS RealTime-Glo MT Cell Viability Assay in HepG2 cells - 24 hour (AID 1224867); further: nearly all actives have a fitted effect of over 50% in size
Procedure, shortened: (§1)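 Viability was tracked continuously by NanoLuc luminescence from prosubstrate reduced by living HepG2 cells, at successive time points over 40 h of compound exposure. Cells with reagent were preincubated 5 h at 37 °C before compound addition.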

[5] = qHTS RealTime-Glo MT Cell Viability Assay in HEK293 cells - 32 hour (AID 1224868); further: top concentration of the series differs between compounds; nearly all actives have a fitted effect of over 50% in size
Procedure, shortened: (§2)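 Viability tracked continuously by luminescence as live cells reduce a prosubstrate for NanoLuc; HEK293 cells preincubated 5 h, compound-treated at 37 C, and read at 0, 8, 16, 24, 32 and 40 h.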

[6] = A CellTox Green Cytotoxicity Assay to monitor cytotoxicity in HEK293 cells - 0 hour (AID 1224869); further: nearly all actives have a fitted effect of over 50% in size
Procedure, shortened: (§3)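 Nonlytic real-time cytotoxicity: HEK293 + CellTox Green reagent plated, 5 h preincubation, pintool compound addition (23 nL in DMSO), 37 C for 40 h, fluorescence measured at successive time points.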

[7] = qHTS RealTime-Glo MT Cell Viability Assay in HepG2 cells - 40 hour (AID 1224870); further: nearly all actives have a fitted effect of over 50% in size; further: potency means the concentration at half of the fitted maximal effect
Procedure, shortened: (§4)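 HepG2 cells (600/well) mixed with RealTime-Glo MT reagent, settled 5 h at 37 C/5% CO2 before compound addition. Nonlytic NanoLuc luminescence from viable-cell prosubstrate reduction read repeatedly during 40 h treatment at 37 C.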

[8] = A CellTox Green Cytotoxicity Assay to monitor cytotoxicity in HEK293 cells - 40 hour (AID 1224871); further: nearly all actives have a fitted effect of over 45% in size
Procedure, shortened: as §3

[9] = qHTS RealTime-Glo MT Cell Viability Assay in HEK293 cells - 16 hour (AID 1224872)
Procedure, shortened: as §2

[10] = qHTS RealTime-Glo MT Cell Viability Assay in HepG2 cells - 8 hour (AID 1224873); further: nearly all actives have a fitted effect of over 55% in size
Procedure, shortened: as §4

[11] = qHTS RealTime-Glo MT Cell Viability Assay in HEK293 cells - 40 hour (AID 1224874); conditions: RealTime-Glo luminescence; max response: hits give low values; further: nearly all actives have a fitted effect of over 50% in size
Procedure, shortened: (§5)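 Cells were seeded together with NanoLuc luciferase and a prosubstrate that viable cells reduce to a luciferase substrate. After a 5 h incubation at 37 C/5% CO2, compounds were added and luminescence was measured repeatedly during 40 h of treatment.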

[12] = A CellTox Green Cytotoxicity Assay to monitor cytotoxicity in HEK293 cells - 24 hour (AID 1224875); further: series mostly up to about 77 µM; nearly all actives have a fitted effect of over 45% in size
Procedure, shortened: as §3

[13] = A CellTox Green Cytotoxicity Assay to monitor cytotoxicity in HepG2 cells - 16 hour (AID 1224876); further: nearly all actives have a fitted effect of over 45% in size
Procedure, shortened: (§6)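 Read-out is fluorescence of a cyanine dye excluded from live cells that stains DNA of dead HepG2 cells, with signal proportional to cytotoxicity. Plates were read at 0, 8, 16, 24, 32 and 40 h after compound addition.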

[14] = qHTS RealTime-Glo MT Cell Viability Assay in HepG2 cells - 32 hour (AID 1224877); further: nearly all actives have a fitted effect of over 55% in size
Procedure, shortened: as §1

[15] = A CellTox Green Cytotoxicity Assay to monitor cytotoxicity in HepG2 cells - 24 hour (AID 1224878); further: nearly all actives have a fitted effect of over 45% in size
Procedure, shortened: as §6

[16] = A CellTox Green Cytotoxicity Assay to monitor cytotoxicity in HepG2 cells - 40 hour (AID 1224879); further: nearly all actives have a fitted effect of over 40% in size
Procedure, shortened: as §6

[17] = qHTS RealTime-Glo MT Cell Viability Assay in HEK293 cells - 0 hour (AID 1224880)
Procedure, shortened: as §5

[18] = qHTS assay to identify small molecule agonists of H2AX - cell viability counter screen (AID 1224847; calls by dose curve; further: top concentration of the series differs between compounds; nearly all actives have a fitted effect of over 30% in size)
Procedure, shortened: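 CHO-K1 cells plated overnight at 37C, then exposed 3 h at 37C to compounds at 15 concentrations (0.76% DMSO final). Viability by CellTiter-Glo luminescence after 30 min at room temperature.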

[19] = qHTS assay to identify small molecule antagonists of the estrogen related receptor (ERR) signaling pathway from Tox21 library (AID 1224848); further: nearly all actives have a fitted effect of over 50% in size
Procedure, shortened: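 ERR reporter cell line (from NTP) seeded 2,000 cells/well, rested 6 h at 37 C/5% CO2, then pin-dosed with compounds in DMSO. After 18 h at 37 C, ONE-Glo added; luminescence read after 30 min at room temperature.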

[20] = qHTS assay to identify small molecule agonists of the estrogen related receptor (ERR) signaling pathway from Tox21 library (AID 1224849; calls by dose curve; further: nearly all actives have a fitted effect of over 15% in size)
Procedure, shortened: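 ERR cells, 6 h pre-incubation 37 C/5% CO2; cpd in DMSO pinned; 18 h 37 C; ONE-Glo added, 30 min RT; luminescence read. Agonist mode, qHTS.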
On the % scale 0 is the no-effect control and ±100 the full control effect.

CCCCOC(=O)CCC(C)=O
inactive: Potency [1] | Potency [2] | outcome [3] | outcome [4] | Potency [5] | outcome [6] | Potency [7] | Potency [8] | Potency [9] | outcome [10] | max response [11] -4.42% | outcome [12] | outcome [13] | Potency [14] | outcome [15] | Potency [16] | Potency [17]

CO[C@@]1(NC(=O)C(C(=O)O)c2ccc(O)cc2)C(=O)N2C(C(=O)O)=C(CSc3nnnn3C)CO[C@@H]21 (stereo partly drawn)
inactive: Potency [1] | Potency [2] | outcome [18] | Potency [19] | Potency [5] | outcome [6] | Potency [7] | Potency [8] | Potency [9] | outcome [10] | max response [11] 11.1% | outcome [12] | outcome [13] | Potency [14] | outcome [15] | Potency [16] | Potency [17]

CC(C)C[C@@H](N)C(=O)O
inactive: activity change, negative = cytotoxicity [1] 2.77% [at 15.8 µM] | activation (H2AX phosphorylation) [2] -1.49% [at 31.6 µM] | activity change, negative = cytotoxicity [18] -4.41% [at 31.6 µM] | activity, negative = inhibition [19] 12.8% [at 19 µM] | activity change, positive = activation [20] 7.21% [at 19 µM] | activity change, negative = cytotoxicity [4] 3.14% [at 15.8 µM] | activity change, negative = cytotoxic [5] 5.13% [at 15.8 µM] | cytotoxicity [6] -0.288% [at 15.8 µM] | cytotoxicity increase [8] -2.15% [at 15.8 µM] | activity change, negative = cytotoxicity [9] 5.2% [at 15.8 µM] | viability change, negative = cytotoxic [10] 0.12% [at 15.8 µM] | max response [11] 5.97% | activity change [12] -2.57% [at 15.8 µM] | cytotoxicity increase [13] -14.3% [at 15.8 µM] | activity change, negative = cytotoxic [14] 4.67% [at 15.8 µM] | cytotoxicity [15] -14.3% [at 15.8 µM] | cytotoxicity increase [16] 0.791% [at 15.8 µM] | activity change, negative = cytotoxicity [17] 5.62% [at 15.8 µM]

Clc1cc(Cl)c(Cl)nc1Cl
inactive: Potency [1] | Potency [2] | outcome [18] | Potency [19] | outcome [20] | outcome [4] | Potency [5] | outcome [6] | Potency [7] | Potency [8] | outcome [10] | max response [11] -11.7% | outcome [12] | outcome [13] | Potency [14] | outcome [15] | Potency [16] | Potency [17]

CC(C#N)(CCC(=O)O)N=NC(C)(C#N)CCC(=O)O (stereo not drawn)
inactive: Potency [1] | Potency [2] | outcome [18] | Potency [19] | outcome [20] | outcome [4] | Potency [5] | outcome [6] | Potency [7] | Potency [8] | Potency [9] | outcome [10] | max response [11] 3.09% | outcome [12] | outcome [13] | Potency [14] | outcome [15] | Potency [16] | Potency [17]

CCCC[N+](C)(CCCC)CCCC
inactive: Potency [1] | Potency [2] | outcome [3] | outcome [4] | Potency [5] | outcome [6] | Potency [7] | Potency [8] | Potency [9] | outcome [10] | max response [11] -1.08% | outcome [12] | outcome [13] | Potency [14] | outcome [15] | Potency [17]

Cc1onc(-c2c(Cl)cccc2Cl)c1C(=O)Cl
inactive: Potency [1] | Potency [2] | outcome [3] | outcome [4] | Potency [5] | outcome [6] | Potency [7] | Potency [8] | Potency [9] | outcome [10] | max response [11] 2.75% | outcome [12] | outcome [13] | Potency [14] | outcome [15] | Potency [16] | Potency [17]

CCOC(=O)C1=NOC(c2ccccc2)(c2ccccc2)C1
inactive: Potency [1] | Potency [2] | outcome [3] | Potency [5] | outcome [6] | Potency [7] | Potency [8] | Potency [9] | outcome [10] | max response [11] 3.23% | outcome [12] | outcome [13] | Potency [14] | outcome [15] | Potency [16] | Potency [17]

C=CCOCC(O)CO (stereo not drawn)
inactive: Potency [1] | Potency [2] | outcome [3] | outcome [4] | outcome [6] | Potency [7] | outcome [10] | max response [11] 16.5% | Potency [14] | Potency [17]

CCCCCC(C)N (stereo not drawn)
inactive: Potency [1] | Potency [2] | outcome [3] | outcome [4] | Potency [5] | outcome [6] | Potency [7] | Potency [8] | Potency [9] | outcome [10] | max response [11] 1.04% | outcome [12] | outcome [13] | Potency [14] | outcome [15] | Potency [17]

Cc1ccnc(NS(=O)(=O)c2ccc(N)cc2)n1
inactive: Potency [1] | Potency [2] | outcome [18] | Potency [19] | outcome [4] | Potency [5] | outcome [6] | Potency [7] | Potency [8] | Potency [9] | outcome [10] | max response [11] 6.66% | outcome [12] | outcome [13] | Potency [14] | outcome [15] | Potency [16] | Potency [17]

C[N+](C)(CCOc1ccccc1)Cc1cccs1
active: Potency [7] 23.9 µM
inactive: Potency [1] | Potency [2] | outcome [18] | Potency [19] | outcome [4] | outcome [6] | Potency [8] | Potency [9] | outcome [10] | max response [11] 6.59% | outcome [12] | Potency [17]

CC(C)CCCO
inactive: Potency [1] | Potency [2] | outcome [3] | outcome [4] | Potency [5] | outcome [6] | Potency [7] | Potency [8] | outcome [10] | max response [11] 9.91% | outcome [12] | outcome [13] | Potency [14] | outcome [15] | Potency [16] | Potency [17]

O=CN(CCO)CCO
inactive: Potency [1] | Potency [2] | outcome [3] | Potency [19] | outcome [4] | Potency [5] | outcome [6] | Potency [7] | Potency [8] | outcome [10] | max response [11] -0.597% | outcome [12] | outcome [13] | Potency [14] | outcome [15] | Potency [16] | Potency [17]

Cc1ccc(C(=O)c2ccccc2)cc1
inactive: Potency [1] | Potency [2] | outcome [3] | outcome [4] | outcome [6] | Potency [7] | Potency [8] | Potency [9] | outcome [10] | max response [11] -1.28% | outcome [12] | outcome [13] | Potency [14] | outcome [15] | Potency [17]
